Only some compounds are listed: those with a hit (about 1.5% of all), similar ones and a draw of the others.
DAGLB inhibitor: blocks human DAGLB lipase activity | Q8NCG7 | HEK293T DAGLB membrane lysate, EnzChek fluorogenic substrate | inhibition, % at 5.17 µM | hit rate 0.059% among 340,000 | AID 504411; in the data active = inhibition above about 34%
TMEM16A inh: mouse TMEM16A channel inhibition, primary screen. Q8BHY3. HEK293 TMEM16A/YFP iodide influx fluorescence, ionomycin. normalized B-score (activity score, 25-100; higher = stronger inhibition) at 10 µM. hit rate 1.2% among 310,000;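 active = ratio plate-corrected score three or more library SD toward inhibition, starting fluorescence score within five deviations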;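 also: score derived from kinetic fluorescence span divided by baseline fluorescence per well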
Target sequence (Q8BHY3 whole entry, looked up): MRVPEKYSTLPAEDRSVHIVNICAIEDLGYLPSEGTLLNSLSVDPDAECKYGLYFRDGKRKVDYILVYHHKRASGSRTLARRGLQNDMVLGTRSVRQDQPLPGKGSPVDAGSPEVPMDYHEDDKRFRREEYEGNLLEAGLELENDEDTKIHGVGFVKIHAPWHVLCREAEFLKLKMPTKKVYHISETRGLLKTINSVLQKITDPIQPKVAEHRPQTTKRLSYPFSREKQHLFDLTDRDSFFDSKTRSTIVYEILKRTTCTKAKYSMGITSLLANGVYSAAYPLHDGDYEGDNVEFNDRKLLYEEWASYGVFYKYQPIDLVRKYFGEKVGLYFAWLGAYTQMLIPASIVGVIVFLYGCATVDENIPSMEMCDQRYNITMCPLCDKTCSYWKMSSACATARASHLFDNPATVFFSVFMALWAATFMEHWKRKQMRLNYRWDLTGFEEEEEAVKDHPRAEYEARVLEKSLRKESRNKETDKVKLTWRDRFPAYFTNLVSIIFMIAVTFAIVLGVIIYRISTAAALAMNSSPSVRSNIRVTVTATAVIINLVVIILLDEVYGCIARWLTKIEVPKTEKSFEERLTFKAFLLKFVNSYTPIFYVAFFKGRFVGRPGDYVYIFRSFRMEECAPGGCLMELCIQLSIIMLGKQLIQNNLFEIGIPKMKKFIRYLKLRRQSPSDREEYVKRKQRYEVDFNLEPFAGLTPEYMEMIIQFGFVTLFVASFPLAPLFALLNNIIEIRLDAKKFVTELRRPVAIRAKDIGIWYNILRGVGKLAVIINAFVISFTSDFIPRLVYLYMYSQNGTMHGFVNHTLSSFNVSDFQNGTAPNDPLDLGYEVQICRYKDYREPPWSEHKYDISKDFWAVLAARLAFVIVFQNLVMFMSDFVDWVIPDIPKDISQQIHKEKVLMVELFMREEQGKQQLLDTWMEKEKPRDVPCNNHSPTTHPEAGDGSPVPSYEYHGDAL
TMEM16A act: activates or potentiates the mouse TMEM16A chloride channel | Q8BHY3 | HEK293 TMEM16A/YFP-H148Q/I152L, iodide quench fluorescence; hits give low values | B-score at 10 µM | hit rate 0.3% among 340,000;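 active = fluorescence-ratio B-score plate-corrected deviation score at least 3 library SD below zero, with starting fluorescence score within 5 deviations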;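 also: channel opened by trigger with iodide after compound preincubation; score built on the fluorescence ratio of max minus min over baseline; more negative score means more quench and so TMEM16A activation or potentiation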
hiPSC survival: increases survival of single human iPS cells | hiPSC single-cell survival, ATPlite luminescence; 100% = ROCK inhibitor wells, 0% = DMSO | survival enhancement, % at 20 µM | AID 602274 | hit rate 0.044% among 360,000; in the data active = survival enhancement above about 18%;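 also: cells exposed to compounds for 16 hours before the ATP read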
ABCB6 inh MLPCN: human ABCB6 transporter inhibition. K562-ABCB6 porphyrin accumulation, flow cytometry, 1 h; hits give low values. fluorescence ratio to DMSO, % at 10 µM. hit rate 0.19% among 360,000. Q9NP58;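 active = fluorescence ratio to DMSO below 75%, the collection mean minus 3 SD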;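 also: signal is porphyrin accumulated inside mitochondria; lower ratio means ABCB6 inhibition with less porphyrin fluorescence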
TMEM16A reconf: re-confirmation of mouse TMEM16A chloride channel inhibitors | hit rate 39% among 2,300 | HEK293 TMEM16A/YFP-H148Q, iodide quench fluorescence; ionomycin added to raise cell calcium | inhibition, % at 10 µM | shares compounds with TMEM16A inh;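 active = mean duplicate percent inhibition, scaled so buffer wells are 0 and the reference blocker 100, over three buffer SD above buffer mean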
HEK293 Ca mobil: calcium mobilization counter-screen hit for TMEM16A inhibitor series; TMEM16A/YFP HEK293, Fluo4 calcium mobilization; hit rate 2% among 2,300; calcium response (% of ionomycin), % at 10 µM; AID 652231; shares compounds with TMEM16A inh;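 active = duplicate-averaged calcium signal over 20% of the ionomycin maximum, relative to buffer baseline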;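 also: each well's signal is peak minus trough fluorescence divided by its pre-addition baseline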
YFP-HEK293 quench: parental YFP-HEK293 iodide quench counter-screen activity. shares compounds with TMEM16A inh. ionomycin. YFP ratio F(max-min)/F0 at 10 µM. 2,300 tested, under 10 active;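 active = yellow fluorescent protein signal ratio exceeding the buffer control mean by over 5 SD of those controls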;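 also: ratio is mean of duplicate wells from kinetic YFP trace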
ClC-1 inh: blocks the rat ClC-1 voltage-dependent chloride channel. ratio percent, % at 10 µM. CHO ClC-1-YFP, iodide influx fluorescence quench; iodide control reads 0, buffer control 100. shares compounds with TMEM16A inh. 2,300 tested, under 10 active;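 active = duplicate-mean ratio percent above the mean of iodide-only control wells, which defines zero, plus 5 of their SD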;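 also: higher percent means stronger block of ClC-1 iodide influx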
ABCB6 inh CP1: human ABCB6 transporter inhibition | shares compounds with ABCB6 inh MLPCN | K562-ABCB6 porphyrin accumulation, flow cytometry, 1 h; hits give low values | ratio response (% of DMSO), % at 10 µM | 700 tested, under 10 active;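 active = repeat-averaged ratio response below 75% of DMSO, the collection mean minus 3 SD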;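 also: median porphyrin fluorescence at 575 nm with 488 nm excitation from mitochondria; lower ratio means less porphyrin signal so ABCB6 inhibition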
Large screens that a line does not name were inactive (follow-up assays come after a bar, where shown).

CC(=O)c1c[nH]c2ccc(C)cc2c1=O	TMEM16A inh 100 | TMEM16A reconf inactive | HEK293 Ca mobil inactive | YFP-HEK293 quench inactive | ClC-1 inh inactive
CC1CN(S(=O)(=O)c2ccc(C(=O)Nc3ccccc3F)cc2)CC(C)O1 (stereo unspecified)	none (no result: TMEM16A inh)
COc1ccc(CC(=O)Nc2nc(-c3ccc(OC)c(OC)c3)cs2)cc1OC	TMEM16A inh 25 | TMEM16A reconf 35.0% | HEK293 Ca mobil inactive | YFP-HEK293 quench inactive | ClC-1 inh inactive
COC(=O)COc1ccc(S(=O)(=O)Nc2ccc3c(c2)OCCO3)cc1C	TMEM16A inh 25 | TMEM16A reconf 18% | HEK293 Ca mobil inactive | YFP-HEK293 quench inactive | ClC-1 inh inactive
COc1ccc(S(=O)(=O)Nc2ccccc2C(=O)Nc2nc(-c3ccc(F)cc3)cs2)cc1OC	TMEM16A inh 100 | TMEM16A reconf 50.5% | HEK293 Ca mobil inactive | YFP-HEK293 quench inactive | ClC-1 inh inactive
O=C(Nc1cc(C(F)(F)F)ccc1Cl)C(Sc1ccccn1)c1ccccc1 (stereo unspecified)	TMEM16A inh 25 | TMEM16A reconf inactive | HEK293 Ca mobil inactive | YFP-HEK293 quench inactive | ClC-1 inh inactive
C[C@@H]1CCCCO[C@H](CN(C)C(=O)Nc2ccc3c(c2)OCO3)[C@H](C)CN([C@@H](C)CO)C(=O)c2cc(NS(=O)(=O)c3ccc(Cl)cc3)ccc2O1	none (no result: TMEM16A inh, TMEM16A act)
COc1cccc(-c2noc(N)c2C#N)c1	none
CCCCN(C(=O)CCC(=O)OCC(=O)NCc1ccccc1)c1c(N)n(CCC)c(=O)[nH]c1=O	none (no result: TMEM16A inh) | ABCB6 inh CP1 inactive
Cc1cc(N/N=C/c2ccccc2Cl)nc(NCc2ccccc2)n1	none | TMEM16A reconf inactive | HEK293 Ca mobil inactive | YFP-HEK293 quench inactive | ClC-1 inh inactive
Oc1ccc(N=Nc2n[nH]c(-c3ccccc3)n2)cc1	none
CCCC1(C(=O)OCC)NC(c2ccc(O)cc2)C2C(=O)N(c3cccc(C(C)=O)c3)C(=O)C21 (stereo unspecified)	none
COc1ccc(Cc2nc(C(=O)Nc3ccc(OC)cc3)cs2)cc1	TMEM16A inh 25 | TMEM16A reconf inactive | HEK293 Ca mobil inactive | YFP-HEK293 quench inactive | ClC-1 inh inactive
CCOC(=O)c1c(-c2ccccc2)c[nH]c1C	none (no result: TMEM16A inh)
CN(C(=O)C1CCCC1)C1CCS(=O)(=O)C1 (stereo unspecified)	ABCB6 inh MLPCN 71 | ABCB6 inh CP1 inactive
CN(CC(=O)Nc1ccc(Cl)c(C(F)(F)F)c1)C(=O)Cc1n[nH]c(=O)c2ccccc12	TMEM16A inh 100 | TMEM16A reconf 26% | HEK293 Ca mobil inactive | YFP-HEK293 quench inactive | ClC-1 inh inactive
Cc1ccccc1CSc1nnc(NC(=O)C2COc3ccccc3O2)s1 (stereo unspecified)	none
Cc1ccc([C@@H]2CC=C(C(=O)O)[C@H](c3ccc(Cl)cc3)N2S(=O)(=O)c2ccc(C)cc2)cc1	TMEM16A inh 25 | TMEM16A reconf 16.5% | HEK293 Ca mobil inactive | YFP-HEK293 quench inactive | ClC-1 inh inactive
O=C(CSCc1ccccc1Cl)NN=C1CCCCCC1	none
COc1ccc(-c2csc(NC(=O)Cc3ccccc3F)n2)cc1OC	TMEM16A inh 100 | TMEM16A reconf inactive | HEK293 Ca mobil inactive | YFP-HEK293 quench inactive | ClC-1 inh inactive
OCCNc1c2ccccc2nc2c(F)c(F)c(F)c(F)c12	ABCB6 inh MLPCN 71 | TMEM16A reconf inactive | HEK293 Ca mobil inactive | YFP-HEK293 quench inactive | ClC-1 inh inactive | ABCB6 inh CP1 inactive
CCOC(=O)CSc1nnc(NC(=O)c2cc([N+](=O)[O-])cc([N+](=O)[O-])c2)s1	TMEM16A inh 25, ABCB6 inh MLPCN 74 | TMEM16A reconf inactive | HEK293 Ca mobil inactive | YFP-HEK293 quench inactive | ClC-1 inh inactive | ABCB6 inh CP1 inactive
CCOc1ccc(OCc2ccc(C(=O)N3N=C(C(F)F)CC3(O)C(F)F)o2)cc1 (stereo unspecified)	TMEM16A inh 25, ABCB6 inh MLPCN 66 | TMEM16A reconf inactive | HEK293 Ca mobil inactive | YFP-HEK293 quench inactive | ClC-1 inh inactive | ABCB6 inh CP1 inactive
CC(=O)Nc1cccc(NC(=O)CSc2ncc(-c3ccc(Cl)cc3)n2Cc2ccco2)c1	TMEM16A inh 100 | TMEM16A reconf 32.5% | HEK293 Ca mobil inactive | YFP-HEK293 quench inactive | ClC-1 inh inactive
O=C(CCCCCNc1nc(=S)[nH]c2ccccc12)N1CCN(c2ccccn2)CC1	ABCB6 inh MLPCN 74 | ABCB6 inh CP1 inactive
CC(Sc1nnc(C2CC2)n1C1CC1)C(=O)Nc1cccc(S(=O)(=O)N(C)C)c1 (stereo unspecified)	none (no result: TMEM16A inh)
O=C(Cc1coc2ccc3ccccc3c12)NCc1ccccc1	TMEM16A inh 100 | TMEM16A reconf inactive | HEK293 Ca mobil inactive | YFP-HEK293 quench inactive | ClC-1 inh inactive
CC(C)c1ccc2c(c1)C1(NN=C(c3ccccc3)S1)C(=O)N2 (stereo unspecified)	TMEM16A inh 25 | TMEM16A reconf 29% | HEK293 Ca mobil inactive | YFP-HEK293 quench inactive | ClC-1 inh inactive
CCCCN(C)C(=O)C1CCC(CNS(=O)(=O)c2ccc3c(c2)CC(C)N3C(=O)C2CC2)CC1 (stereo unspecified)	none
COc1ccc([C@H]2CC(=O)C[C@@H](CCn3cc(C)nn3)O2)cc1	none (no result: DAGLB inhibitor, TMEM16A inh, TMEM16A act)
CCN1C(=O)C(C)C=C(C)C=C1C (stereo unspecified)	none (no result: TMEM16A inh, TMEM16A act)
CN1CCN(c2nc3c(c(=O)n(C)c(=O)n3C)n2Cc2cccc3ccccc23)CC1	none
Cc1cc(OCC(O)CN2CCc3ccccc3C2)ccc1Cl (stereo unspecified)	none
O=C(COc1ccccc1Br)c1ccc(O)cc1O	TMEM16A inh 100 | TMEM16A reconf inactive | HEK293 Ca mobil inactive | YFP-HEK293 quench inactive | ClC-1 inh inactive
CC1(C(=O)NS(=O)(=O)c2cccc(F)c2)CCN1C(=O)Cc1ccccc1Cl (stereo unspecified)	none (no result: DAGLB inhibitor, TMEM16A inh, TMEM16A act) | ABCB6 inh CP1 inactive
COc1ccc(-c2ccc(C(=O)NCc3ccc(F)c(F)c3)c3occc23)c(C)c1	none (no result: DAGLB inhibitor, TMEM16A inh, TMEM16A act)
COC(=O)Nc1nnc(COc2ccccc2)s1	none (no result: DAGLB inhibitor)
COc1ccc(C=CC(O)CCN2CCC3CCC(C3)C2)cc1 (stereo unspecified)	none (no result: TMEM16A inh)
COc1ccccc1C(C(=O)NC1CCCC1)N(C(=O)c1csnn1)C1CC1 (stereo unspecified)	none
CC(C)N(C(=O)[C@H]1C[C@H](CC(=O)NCc2cccc(C(F)(F)F)c2)C(=O)N2CCc3c([nH]c4ccc(Cl)cc34)[C@]12C)C(C)C	none (no result: TMEM16A inh, TMEM16A act)

Compound activity from PubChem.
